# Experimental data as given in PubChem BioAssay (NCI).
# About 83,000 compounds went through this panel and 20% of them were active in at least one assay; those are over-represented in the sample as a whole.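 Growth was measured after 48 h exposure to one concentration of compound in 96-well plates. Values under 10 count as active.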 Values without a mark were called inactive. The source made the active and inactive calls.
# Tested on: HL-60(TB) leukemia
# Experiment: NCI-60 one-dose screen, 48 h (100 = growth as untreated, 0 = no growth, -100 = all killed)
# Settings: 10 µM unless noted
row,SMILES,growth
1,COC(=O)c1ccc2[nH]c(O)c(C(=Nc3ccc(N(C)C(=O)CN4CCN(C)CC4)cc3)c3ccc(N)cc3)c2c1,110%
2,Clc1ccc2c(c1)C[C@H]1C[C@@H](c3cccs3)N2O1,107%
3,C#CCOc1cccc(Nc2ncc3ncn(C4CCN(C(=O)CCl)C4)c3n2)c1 (stereo not given),-29% [6.25 µM] (active)
4,COc1ccc(-c2nc(-c3nc4cc(Cl)c(Cl)cc4[nH]3)c3ccccn23)cc1,99.9%
5,O=[N+]([O-])c1ccc(Sc2cccc[n+]2[O-])c2nonc12,-49.1% (active)
6,C=C1CC[C@@]2(C#N)[C@H]3[C@H](CC[C@@H]2C)[C@@H](C)C[C@@H](CC(C)(C)C#N)[C@H]13,21.8%
7,COc1cnc2c(c1)C(=O)c1c-2n(CCCN2CCN(CCO)CC2)c(=O)c2cc([N+](=O)[O-])ccc12,12.7%
8,CC(=O)NCC1c2c(n(C)c3c(Cl)c(Cl)ccc23)C(=O)NC1(C)C (stereo not given),84%
9,O=C1OCC2=C1C(c1cccc(C(F)(F)F)c1)c1cc3c(cc1N2CCO)OCO3 (stereo not given),-24.9% (active)
10,COc1ccc2c3ccnc(C(F)(F)F)c3n(CCCCN)c2c1,53.8%
11,CC1SC(N)=NC1=O (stereo not given),104%
12,O=C1Nc2cc(-c3ccc(O)cc3)ccc2/C1=C/c1ccc[nH]1,-8.12% (active)
13,COc1ccc(-c2ccc(=O)oc2C#Cc2cc(OC)c(OC)c(OC)c2)cc1O,-45.7% (active)
14,CS(=O)(=O)Nc1cc(-c2ccc3ncnc(Nc4cccc(Cl)c4F)c3c2)cnc1Cl,80.1%
15,COc1ccc(/C(=C\c2cc(OC)c(OC)c(OC)c2)C(=O)Nc2nc3ccc(Cl)cc3s2)cc1,81.4%
16,CCCCCN1C=C/C(=C\C(=O)N(C)c2ccc(OC(F)(F)F)cc2)c2ccccc21,111%
17,CNCCCn1c2c(c3ccc(Cl)cc3c1=O)C(=O)c1cc(OC)cnc1-2,-26.3% (active)
18,CN(C)CCC(=O)C1CC1,93.9%
19,O=C1NC(=O)c2ncccc21,115%
20,O=C(NC1=CC(=O)c2ccccc2C1=O)c1ccccc1,-30.8% (active)

row,SMILES,growth
1,COc1ccc2c(c1)N(CCO)C1=C(C(=O)OC1)C2c1ccc(OC)c(OC)c1 (stereo not given),-2.68% (active)
2,S=C(S)Oc1cccc2cccnc12,80.7%
3,Cc1ccccc1-c1cc(-c2ccc(Br)s2)[nH]c(=O)c1C#N,82%
4,C[C@@H](N)c1ccc(C(=O)Nc2ccnc3[nH]ccc23)cc1,67.5%
5,O=C1CCCCC=C1C[N+](=O)[O-],0.0104% (active)
6,CC12OC(CC(O)C1O)n1c3ccccc3c3c4c(c5c6ccccc6n2c5c31)C(=O)N(CCN1CCOCC1)C4=O (stereo not given),7.54% (active)
7,c1ccc(CP(Cc2ccccc2)c2ccccc2)cc1,84.2%
8,COC1OC(COS(=O)OC)C(O)C(O)C1OS(=O)OC (stereo not given),82.6%
9,Cc1ccc(-c2cc3nc(C(Cl)Cl)nc(-c4ccccc4C)n3n2)cc1,78.4%
10,CCCCCCCCCCCCCCCCC(=O)O.CCCCCCCCCCCCCCCCCC(=O)O.CCCCCCCCCCCCCCCCCC(=O)O.CCCCCCCCCCCCCCCCCC(=O)O.CCCCCCCCCCCCCCCCCC(=O)O.CO[CH-]OC12COC1CC(O)C1(C)C(O)C(OC(C)O)C3=C(C)C(OC(=O)C(O)C([NH-])c4ccccc4)CC(O)(C(OC(=O)c4ccccc4)C21)C3(C)C.[Cu+].[Zn].[Zn].[Zn].[Zn].[Zn] (stereo not given),-3.29% (active)
11,COc1ccc2c(c1)c(-c1nonc1-c1c[nH]c3ccc(Br)cc13)cn2C,53.2%
12,COc1cc(C2CC(=O)Nc3c2c(C)nn3-c2nc3ccccc3[nH]2)c(OC)c2c1OCO2 (stereo not given),26.2%
13,CCOC(=O)C(CC(c1ccccc1)N1CCCCC1)[N+](=O)[O-] (stereo not given),73.4%
14,COC(=O)CCCCN=Cc1c(O)c(O)c(C(C)C)c2cc(C)c(-c3c(C)cc4c(C(C)C)c(O)c(O)c(C=NCCCCC(=O)OC)c4c3O)c(O)c12,10.9%
15,CCCCOS(=O)(=O)c1ccccc1,111%
16,CCN(CC)c1ccc(/C=N/NC(=O)c2ccc(S(C)(=O)=O)cc2)c(O)c1,-18.5% (active)
17,CN1CCN(C(=O)/C=C/c2ccc([N+](=O)[O-])o2)CC1,66.2%
18,CC(C)(C)n1cc(-c2ccnc(NCCNS(=O)(=O)c3ccc(Br)cc3)c2)c(-c2cccc(O)c2)n1,-8.19% (active)
19,O=c1ccc2nc(-c3ccccc3)nn(-c3ccccn3)c-2c1,-28.1% (active)
20,O=C1c2cc3c(cc2-c2c1c1ccc(F)cc1c(=O)n2CCCNCCO)OCO3,-58.1% (active)
